# Shown are actives, neighbours in structure and some others; about 1.3% of the full set was active somewhere.
# PKA-R1A activ: activators of PKA-R1A complex. P00514+P68181. PKA-R1A dissociation, Cy5-IP20 fluorescence polarization; scaled: DMSO 0%, 113 µM cGMP 100%. activation, % at 11.4 µM. actives 0.083% (n = 340,000);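 active means percent activation above the mean of all tested compounds plus 3 SD, cut at about 19% in these data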;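 further: higher means more PKAc released from R1A so a rise in polarization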
# eLon inh: inhibits E. coli Lon protease; purified E. coli Lon protease, fluorescence polarization; inhibition, % at 7.94 µM; P0A9M0; actives 0.42% (n = 360,000); in the data active means inhibition above about 13%, passing the limit was not always enough
# IDE inh: inhibits human insulin-degrading enzyme in HEK cells | inhibition, % at 5.59 µM | FAbetaB cleavage, fluorescence polarization | AID 434962 | actives 0.41% (n = 320,000);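 active means percent inhibition above the average of all tested compounds plus 3 SD, set per screening campaign, cut at about 16% in these data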;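 further: IDE supplied by intact live HEK cells; FP after avidin binding of uncleaved biotin substrate so inhibition keeps polarization high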
# Rin1 Abl inh: inhibitors of human Rin1-Abl protein interaction; AID 588664; inhibition, % at 7.35 µM; actives 0.4% (n = 360,000); TR-FRET Rin1/Abl binding, biochemical; in the data active means inhibition above about 5%, passing the limit was not always enough
# IDE act: boosts human insulin-degrading enzyme activity in HEK cells; P14735; FAbeta-B cleavage, fluorescence polarization; 0% vehicle, 100% cell-free pure enzyme wells; activation, % at 5.96 µM; actives 0.073% (n = 340,000);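 active means activation above the mean of all tested compounds plus 3 SD, set per screening campaign, cut at about 17% in these data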
# PKA-R2B act: PKA-R2B complex activation; activation, % at 11.4 µM; PKA-R2B holoenzyme dissociation, Cy5-IP20 fluorescence polarization; R2B truncated from residue 108, S112A mutant; 0% DMSO only, 100% 113 µM cGMP; actives 0.079% (n = 340,000);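 active means activation above a cutoff set at the mean over all compounds plus 3 SD, cut at about 18% in these data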;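 further: higher means more holoenzyme dissociation and a rise in polarization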
# Target sequence (P31323 whole entry, looked up, other chains not shown, the tested form may be a part): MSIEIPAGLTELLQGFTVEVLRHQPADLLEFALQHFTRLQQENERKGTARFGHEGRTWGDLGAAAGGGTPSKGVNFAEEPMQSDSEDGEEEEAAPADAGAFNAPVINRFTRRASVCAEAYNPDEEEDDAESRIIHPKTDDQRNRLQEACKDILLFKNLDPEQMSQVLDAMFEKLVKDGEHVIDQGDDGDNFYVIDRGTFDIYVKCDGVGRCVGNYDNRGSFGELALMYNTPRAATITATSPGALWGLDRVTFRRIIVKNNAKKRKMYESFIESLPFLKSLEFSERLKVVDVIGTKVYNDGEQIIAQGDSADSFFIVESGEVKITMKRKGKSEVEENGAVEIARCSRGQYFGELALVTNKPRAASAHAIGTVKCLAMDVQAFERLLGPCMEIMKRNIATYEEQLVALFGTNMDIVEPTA
# R2B FP artifact: counter-screen for PKA-R2B activators: fluorescence polarization artifacts. shares compounds with PKA-R2B act. FP artifact counterscreen. activation, % at 11.4 µM. actives 6% (n = 270). AID 504796; in the data active means activation above about 20%;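 further: Cy5 labelled IP20 peptide probe with compound but no PKA protein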
# PKA-R2B confirm: confirmation of human PKA-R2B complex activators | actives 9% (n = 270) | shares compounds with PKA-R2B act | fluorescence polarization, activation | activation, % at 11.4 µM; in the data active means activation above about 19%
# Target sequence (P31323 whole entry, looked up): as the sequence (P31323 whole entry, looked up, other chains not shown, the tested form may be a part) above
# Numbers stand for hits; . = inactive; / = not tested or not shown.
SMILES,PKA-R1A activ,eLon inh,IDE inh,Rin1 Abl inh,IDE act,PKA-R2B act,R2B FP artifact,PKA-R2B confirm
Cc1ccc(/C=N/Nc2ccc(C(=O)O)cc2)o1,.,.,.,.,.,.,/,/
CCOC(=O)C1=C(c2ccccc2)NC(SCC(=O)Nc2ccccc2C)=C(C#N)C1c1ccco1 (stereo unspecified),.,.,.,.,.,19,.,.
OCC[C@@H]1C[C@@H](O)[C@H](O)[C@@]2(Cc3ccccc3CCO2)O1,.,.,.,.,.,21,.,.
O=C(/C=C/c1cccc(O)c1)c1cccnc1,.,.,.,.,.,.,/,/
Cn1cnc(S(=O)(=O)Nc2cc(C(F)(F)F)ccc2N2CCOCC2)c1,.,.,.,.,.,20,.,.
CCCn1c(=O)c2[nH]cnc2n(-c2ccc(Cl)cc2)c1=O,.,.,.,.,.,.,/,/
C=CCNC(=S)NNC(=O)c1cc(-c2cccnc2)nc2ccccc12,.,.,/,.,.,.,/,/
CC(=O)NS(=O)(=O)c1ccc(N=NN2CCOCC2)cc1,.,.,.,.,.,23,.,.
O=C(NC1CCCCC1)c1ccc(Br)o1,.,.,.,.,.,18,.,.
C=CCOc1ccc(/C=C2\SC(=S)N(N3CCOCC3)C2=O)cc1,.,.,.,.,.,.,/,/
CCN1C(=O)[C@H]2[C@@H](c3ccc(-c4cc(C(C)=O)cs4)cc3)N3CCCC[C@@]3(C(=O)OC)[C@H]2C1=O,.,.,.,.,.,.,/,/
CCOc1ccc(NC(=O)CN2C(=O)NC3(CCCCCC3)C2=O)cc1,.,.,.,.,.,20,.,.
S=C(Nc1ccc(Cl)cc1)N(CCCN1CCOCC1)Cc1cccs1,.,.,.,.,.,22,.,.
CCC(NC(=O)OCc1ccccc1)C(=O)Oc1ccc2ccc(=O)oc2c1 (stereo unspecified),.,.,.,.,.,19,.,.
O=C(Nc1ccc(Cl)cn1)c1cccc(S(=O)(=O)N2CCCCCC2)c1,.,.,/,.,/,20,.,.
Cc1csc(=O)n1CC(=O)OCC(=O)NCc1ccccc1,.,.,.,.,.,.,/,/
Nc1nc(Cl)cc(N2CCCC2)n1,.,.,.,.,.,.,/,/
C#CCNC(=O)C1=C[C@@H](c2ccc3c(c2)OCO3)C[C@@H](OCc2ccc(CO)cc2)O1,.,.,.,.,.,21,.,.
O=C1NC(=O)/C(=C/c2ccc(-c3cc(C(=O)O)ccc3Cl)o2)S1,.,.,.,.,.,.,/,/
CC(=O)N1CCCC(C(=O)c2ccc3c4c(cccc24)CC3)C1 (stereo unspecified),.,.,.,.,.,25,.,.
C/C(=N\NC(=O)Cc1csc(N2CCOCC2)n1)c1ccccc1,.,.,.,.,.,.,/,/
Cc1ccc(Cn2c(CN3CC(C)OC(C)C3)nc3c2c(=O)n(C)c(=O)n3C)cc1 (stereo unspecified),.,.,.,.,.,19,.,.
COCCn1c(SCC(=O)NCCc2ccccc2)nc2c([nH]c3ccccc32)c1=O,.,.,.,.,.,20,.,.
CC(=O)NCC(=O)OC(C)C(=O)Nc1ccc(C(C)=O)cc1 (stereo unspecified),.,.,.,.,.,19,.,.
CCc1nc2ccc(C(=O)Nc3cccc(OCC(=O)N(C)C)c3)cn2c1N(CCC(C)C)CCN(C)C,/,.,/,.,/,/,/,/
SMILES,PKA-R1A activ,eLon inh,IDE inh,Rin1 Abl inh,IDE act,PKA-R2B act,R2B FP artifact,PKA-R2B confirm
COc1ccc(-c2cc(C(F)(F)F)nc(N3CCN(c4ccc(F)cc4)CC3)n2)cc1OC,.,.,/,.,.,.,/,/
CCOC(=O)c1c(S(=O)(=O)NCC(=O)Nc2ccc(OC)cc2)c(C)n(C)c1C,.,.,.,.,.,.,/,/
CCOC(=O)Cn1nc(-c2ccc(F)cc2)cc(Cc2ccccc2)c1=O,.,.,.,.,.,.,/,/
O=C(COC(=O)CCNS(=O)(=O)c1ccccc1)NC1CC1,.,.,.,.,.,19,.,.
C=CCn1c(SCc2cc(C(C)=O)ccc2OCC)nc2ccccc2c1=O,.,.,.,.,.,19,.,.
COCCCNC(=O)C[C@H]1C[C@H](C(=O)N2CCCCC2)[C@@]2(CCc3ccccc3)c3[nH]c4cc(-c5ccco5)ccc4c3CCN2C1=O,.,.,/,.,.,.,/,/
Cc1ccc(NC(=O)c2ccc(COc3ccccc3)o2)nc1,.,.,.,.,.,.,/,/
CCn1c2ccccc2c2cc([N+](=O)[O-])ccc21,.,.,.,.,.,.,/,/
Cc1cc(S(=O)(=O)NCCCn2ccnc2)c(C)cc1Cl,.,.,.,.,.,.,/,/
COc1ccc(/C=C/C(=O)NCC(=O)N/N=C(\C)Cc2ccccc2)cc1,.,.,.,.,.,.,/,/
COc1cccc(Nc2nc(NCCO)nc(N3CCCC3)n2)c1,.,.,.,.,.,22,.,.
COCCCn1c(SCC(=O)Nc2ccc(C)cc2)nc2ccccc2c1=O,.,.,.,.,.,.,/,/
N#Cc1ccc(-c2ccccc2)nc1SCC(=O)c1cccc(Cl)c1,.,.,.,.,.,.,/,/
CC(NC(=O)Cc1ccc(F)cc1)c1ccc(F)cc1 (stereo unspecified),.,.,.,.,.,19,.,.
CCOc1ccc(CC2NCCc3cc(OCC)c(OCC)cc32)cc1OCC (stereo unspecified),.,.,.,.,.,20,.,.
CCOC(=O)c1ccc(N(C(=O)CNC(=O)c2ccco2)C(C(=O)NCC2CCCO2)c2ccc(OC)c(OC)c2)cc1 (stereo unspecified),.,.,.,.,.,19,.,.
COC(=O)Cn1cc(C(=O)C(C)(C)C)c2ccccc21,.,.,.,.,.,.,/,/
CC(C)(C)C(=O)Nc1ccc(C(=O)NNC(=O)c2ccccc2)cc1,.,.,.,.,.,.,/,/
CCn1c(=O)cc(OCC(=O)NCc2cccs2)c2ccccc21,.,.,.,.,.,.,/,/

# Assay outcomes from PubChem.
